Source: PubChem BioAssay
The list is not random: actives were taken first. Their share in the collection is about 7%.
NR3A LBD binder = binders of NR3A ligand-binding domain, primary screen, biophysical, differential scanning fluorimetry, uHTS; Glutamate receptor ionotropic, NMDA 3A (GRIN3A) ligand-binding domain; NR3A LBD differential scanning fluorimetry, Tm shift; 0% = protein alone, 100% = glycine-bound protein; Tm shift relative to glycine control, % at 25 µM; 340,000 tested, 2.5% active;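 active = melting temperature shift of at least 10% of the positive control shift, at one fixed dose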
rCAG binder = binders of r(CAG) RNA repeats, primary screen, biochemical, fluorescence; r(CAG) RNA repeat, TO-PRO-1 dye displacement fluorescence; inhibition, % at 3 µM; 370,000 tested, 1.3% active;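 active = inhibition above the plate cutoff, the mean of all test compounds on that plate plus 3 SD, cut at about 35% in these data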;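 note: 0% = DMSO alone and 100% = 100 µM mitoxantrone as full dye displacement; higher means more dye released from RNA so lower well fluorescence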
ADAM10 inh = human ADAM10 inhibitors, primary screen, biochemical, QFRET, HTS | recombinant ADAM10, EDANS/DABCYL FRET peptide cleavage, 3 h | inhibition, % at 7 µM | 370,000 tested, 0.62% active | AID 720582, 2013;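 active = inhibition above a per-campaign cutoff equal to the mean of compounds falling between control-based bounds plus 3 SD, cut at about 20% in these data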;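 note: 0% = DMSO wells while the 100% control is not disclosed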
KLK7 zymogen act = proKLK7 zymogen activators, primary screen, biochemical, fluorescence intensity; 370,000 tested, 0.9% active; activation, % at 7 µM; purified proKLK7, EDANS-DABCYL substrate fluorescence; 100% is mature enzyme control, 0% vehicle; Kallikrein-7 (Homo sapiens), P49862;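 active = activation above the mean of all tested compounds plus 3 SD, computed per campaign excluding outliers beyond control limits, cut at about 13% in these data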
AHR activator = AHR activators, primary screen, cell-based, luminescence, luciferase reporter, human; activation, % at 5 µM; Aryl hydrocarbon receptor (Homo sapiens), P35869; AID 2796, 2010; AHR-responsive luciferase reporter cells; 320,000 tested, 2.5% active; in the data active = activation above about 47%;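 note: 0% = vehicle wells and 100% = reference agonist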
Target sequence (P35869 whole entry, looked up): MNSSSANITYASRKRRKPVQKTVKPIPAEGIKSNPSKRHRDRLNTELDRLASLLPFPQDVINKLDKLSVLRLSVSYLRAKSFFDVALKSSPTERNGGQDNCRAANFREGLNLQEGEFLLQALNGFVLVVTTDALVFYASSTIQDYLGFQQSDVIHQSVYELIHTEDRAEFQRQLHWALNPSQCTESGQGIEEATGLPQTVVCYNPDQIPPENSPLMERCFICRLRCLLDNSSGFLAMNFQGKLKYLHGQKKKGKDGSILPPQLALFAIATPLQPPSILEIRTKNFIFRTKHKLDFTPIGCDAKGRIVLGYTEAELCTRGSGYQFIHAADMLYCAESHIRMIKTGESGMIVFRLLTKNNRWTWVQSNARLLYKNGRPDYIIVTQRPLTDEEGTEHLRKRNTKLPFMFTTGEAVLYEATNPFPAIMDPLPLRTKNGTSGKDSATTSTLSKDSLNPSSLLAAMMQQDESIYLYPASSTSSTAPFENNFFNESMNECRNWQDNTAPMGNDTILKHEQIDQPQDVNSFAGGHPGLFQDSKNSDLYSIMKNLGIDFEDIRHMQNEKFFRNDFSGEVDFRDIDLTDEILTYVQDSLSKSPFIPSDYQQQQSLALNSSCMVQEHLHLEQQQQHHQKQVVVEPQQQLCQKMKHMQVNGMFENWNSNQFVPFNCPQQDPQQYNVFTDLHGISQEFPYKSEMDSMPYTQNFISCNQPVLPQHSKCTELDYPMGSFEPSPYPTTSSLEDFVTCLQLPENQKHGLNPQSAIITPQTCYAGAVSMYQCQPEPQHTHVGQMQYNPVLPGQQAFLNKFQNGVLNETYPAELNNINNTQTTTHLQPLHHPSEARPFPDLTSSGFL
ADAM17 inh = ADAM17 inhibitors, primary screen, biochemical, QFRET. Disintegrin and metalloproteinase domain-containing protein 17 (Homo sapiens), P78536. recombinant ADAM17, EDANS/DABCYL FRET peptide cleavage. inhibition, % at 6.95 µM. 370,000 tested, 0.83% active. AID 720648, 2013;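 active = inhibition above the mean of compounds lying between control limits plus 3 SD, set per campaign, cut at about 8.5% in these data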;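 note: 0% = DMSO-only wells as the low control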
* = called active by the depositor; i = inactive; · = no result given.

SMILES | NR3A LBD binder | rCAG binder | ADAM10 inh | KLK7 zymogen act | AHR activator | ADAM17 inh
Cc1cccc(N(C)S(=O)(=O)c2nnc(NC(=O)c3ccco3)s2)c1 | 2 | 13 | -7 | 0 | 1 | -3
Cc1ccc(C(=O)OCC(=O)NNC(=O)c2ccc([N+](=O)[O-])cc2)o1 | 0 | 1 | 0 | 0 | 3 | -4
CCOc1ccccc1/C=C(\C(=O)O)c1ccc(S(=O)(=O)N2CCCCC2)s1 | 1 | 45* | -210 | -3 | 1 | -59
CCOc1ccc(/C=C/c2nc(C#N)c(NCCCOC)o2)cc1 | -2 | -3 | -342 | -15 | 15 | -146
Cc1nn(CSc2c(F)c(F)c(F)c(F)c2F)c(C)c1[N+](=O)[O-] | -2 | -4 | -17 | -1 | -2 | -2
COc1ccc(-c2cc(C(=O)N3CCN(c4ccccc4)CC3)c3ccccc3n2)cc1OC | 0 | 2 | -18 | -3 | 77* | -8
Cn1cc(CCOCc2ccccc2)c2ccccc21 | · | 2 | -1 | 1 | · | -1
Brc1c(-c2ccccc2)nc2n1Cc1ccccc1-2 | -4 | 2 | 7 | 0 | 54* | 3
CC(=NNc1cc(C)c2cc(C)ccc2n1)c1ccccn1 | · | 1 | -20 | 0 | · | -6
CCOC(=O)c1ccc(NC(=S)N2CCSC2c2ccc(Cl)cc2)cc1 (configuration not stated) | 19* | -1 | -1 | 0 | 1 | 0
C=C(C)CNC(=O)C1CCC(=O)N(CCCc2ccccc2)C1 (configuration not stated) | -2 | -4 | 5 | -1 | 1 | -2
CCOC(=O)C1=C(CC)Nc2ccccc2N=C1NC(=O)c1cc(S(=O)(=O)N2CCOCC2)ccc1C | 1 | 7 | -3 | -1 | 10 | -6
CCOC(=O)Cc1csc(NC(=O)c2cc(=O)c3ccccc3o2)n1 | -2 | 4 | -2 | 0 | 0 | 0
Cc1[nH]c(=O)[nH]c(=O)c1S(=O)(=O)N(CC(C)C)CC(C)C | -1 | 5 | 9 | 0 | 0 | 1
S=c1[nH]c(-c2ccccc2)cn1/N=C/c1ccc(Br)cc1 | 5 | 4 | -2 | 0 | 54* | -1
CC(C)NC(=O)N[C@@H]1C[C@@H]2O[C@@H](CO)CC[C@@H]2O[C@@H]1CCc1ccc(-c2ccc(F)cc2)cc1 | · | 3 | 2 | 0 | · | 2
Cc1cc(C)c(C#N)c(Nc2ccc(F)cc2)n1 | -1 | -2 | -3 | 0 | 74* | -3
COc1ccc(-c2cc(-c3ccccc3)c(C#N)c(SCC(=O)O)n2)cc1 | 1 | 11 | -146 | -1 | 2 | -46
Cc1c(NC(=O)Cc2ccccc2)cccc1C(=O)NN1C(=O)c2ccccc2C1=O | 0 | 0 | -3 | 0 | -1 | -4
Cc1ccc(NC(=O)Nc2ccc3c(c2)nnn3C)cc1C | -4 | 0 | -5 | 0 | 9 | -6
O=C(NN=Cc1ccccc1C(F)(F)F)c1cc(-c2ccc(Cl)cc2)n[nH]1 | · | 8 | -11 | 0 | · | -3
Cc1ccc(-c2csc(NC(=S)NC(=O)c3ccco3)n2)cc1 | 20* | 1 | 5 | 0 | 7 | -5
Cc1ccc(NC(=O)CSc2nnc(-c3ccccc3F)n2-c2ccccc2)c(C)c1 | · | -1 | 5 | 0 | · | 2
CN(C)S(=O)(=O)c1cccc(NC(=S)NC23CC4CC(CC(C4)C2)C3)c1 | 10* | 11 | 11 | 0 | 0 | 5
Cc1cc(/C=C2\C(=N)N3C(SCc4ccccc4)=NSC3=NC2=O)c(C)n1Cc1ccccc1 | 14* | 5 | -5 | 0 | 1 | -3
SMILES | NR3A LBD binder | rCAG binder | ADAM10 inh | KLK7 zymogen act | AHR activator | ADAM17 inh
Cc1ccc(CNC(=O)c2nnn(CC(=O)Nc3cc(C)cc(C)c3)c2N)cc1 | 20* | -1 | 1 | 0 | 4 | -3
O=C(/C=C/c1ccc(OC(F)F)cc1)Nc1cccc(S(=O)(=O)N2CCOCC2)c1 | 20* | 10 | 15 | 0 | -3 | 6
Cc1cc(C)c(C)c(N=Nc2nc3ccccc3n2C)c1C | 19* | -1 | -2 | 0 | 42 | 2
Cn1c(=O)n(CCOc2ccccc2Cl)c2ccccc21 | -6 | -6 | 0 | 0 | 59* | -1
O=c1c2cc(N3CCOCC3)ccc2[nH]c(=S)n1Cc1cccc(Cl)c1 | 31* | 2 | -31 | -1 | 8 | -8
COc1ccc(-c2[nH]c(-c3ccc4c(c3)OCO4)nc2-c2ccccc2)cc1 | -1 | 6 | -331 | -6 | 74* | -95
COc1cc2nc(CN(CCC(C)C)Cc3nc4cc(OC)c(OC)cc4c(=O)[nH]3)[nH]c(=O)c2cc1OC | 11* | 2 | -6 | -3 | 3 | -3
COc1ccccc1OCCCC(=O)Nc1nnc(C2CCCO2)s1 (configuration not stated) | -2 | -2 | 0 | 0 | 2 | 0
COc1ccccc1C(=O)Nc1nnc(-c2ccc3c(c2)CCCC3)o1 | -9 | 7 | 3 | 1 | 52* | 2
Nc1ccc(Sc2cnn(-c3ccccc3)c(=O)c2Cl)cc1 | -3 | -1 | 11 | 0 | 6 | 5
Cc1ccc(Cl)cc1NC(=S)N/N=C/c1cccc2ccccc12 | 10 | 20 | 4 | -2 | 55* | 0
CCOc1ncccc1C(=O)Nc1cccc(-c2nnc3n2CCCCC3)c1 | 1 | -8 | 4 | 0 | 47* | 1
Cc1ccc(C(=O)N/N=C\c2ccc(-c3ccc(Cl)cc3)o2)cn1 | 13* | 3 | -61 | -31 | 8 | -26
CCOc1ccc(NC(=O)CCSc2nnc(C)s2)cc1 | 0 | -3 | -6 | -1 | 0 | -2
CCC1=[N+](CC(=O)c2ccc(Br)cc2)CCn2c(C)ccc21 | -1 | 5 | -38 | 2 | 73* | -14
Oc1ccc(C=NNc2ccccn2)c(O)c1 | 4 | 2 | -12 | -2 | · | 0
Cn1nc(NC(=O)C(F)(F)F)c2nccnc21 | · | 1 | -12 | -1 | · | -1
Cc1ccc(C)c(NS(=O)(=O)c2ccc3c(c2)Cc2cc(S(=O)(=O)Nc4cc(C)ccc4C)ccc2-3)c1 | 18* | 10 | 7 | 0 | 1 | 0
O=C(Nc1ccc(Cl)cc1)c1cccs1 | 2 | 0 | -2 | 1 | 13 | -1
Cc1ccc(-c2cc(C(=O)N3CCCC3)c3ccccc3n2)s1 | -6 | 4 | i | 2 | 12 | i
CC(=O)n1cc([C@@H]2C=C(C(=O)NCc3ccccc3)O[C@H](OCCCCO)C2)c2ccccc21 | -4 | 4 | -14 | 1 | 73* | -5
COc1ccc(/C=C/S(=O)(=O)NCC(C)C)c(CNC(=O)OC(C)(C)C)c1 | · | 2 | -13 | 0 | · | -3
O/N=C/c1cc(Br)ccc1OCc1ccc(F)cc1 | -21 | 4 | 13 | 0 | 2 | 4
